By cell viability is commonly meant a read-out of living cells in per cent, often relative to untreated cells.

± gives the standard deviation of the averaged measurements.

The first assay concerns Molm13. The experiment in a line: cell viability relative to DMSO control (bortezomib = 0%); higher = less growth inhibition. The note with it: 10 nM; 72 h. The method in brief: (§1)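 FLT3-ITD+ acute myeloid leukemia cells were dispensed onto a library of 679 approved and investigational compounds in 384-well plates, at 1000 cells per well in 50 µL and a single 10 nM dose, for 72 h. The screen was run in duplicate. Cell viability was read by CellTiter-Glo luminescence on an EnVision reader. Values were converted to percentages by per-plate linear regression between DMSO-treated cells (100%) and positive-control-treated cells (0%).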
As for `COc1ccc2c(c[n+](C)c3c4cc5c(cc4ccc23)OCO5)c1OC` [Chelerythrine chloride], the cell viability is 115 ± 13%.
Still for that read-out and setting: under `COc1ccc(N(C(=O)Oc2c(C)cccc2C)c2ccnc(Nc3ccc(N4CCN(C)CC4)cc3)n2)c(OC)c1` stands 94.5 ± 18%.
As for `O=C(O)c1nn(Cc2ccc(Cl)cc2Cl)c2ccccc12` [Lonidamine], the cell viability is 123 ± 1.8%.
With `COc1cc([C@@H]2c3cc4c(cc3[C@H](O)[C@H]3COC(=O)[C@@H]23)OCO4)cc(OC)c1OC` [Picropodophyllin (PPP)], the cell viability stood at 98.4 ± 8.1%.
On to `C/C(O)=C(\C#N)C(=O)Nc1cc(Br)ccc1Br`, for which the cell viability came to 108 ± 6.6%.
On to `COC(=O)C1(OC)CC2OC1(C)n1c3ccccc3c3c4c(c5c6ccccc6n2c5c31)C(=O)N(C)C4` (stereo unspecified), for which the cell viability was 115 ± 6.2%.
`CC(=O)N[C@H]1[C@@H](O[C@@H]2O[C@H](CC(O)[C@H]3O[C@@H](n4ccc(=O)[nH]c4=O)[C@H](O)[C@@H]3O)[C@H](O)[C@H](O)[C@H]2NC(=O)/C=C/CC(C)C)O[C@H](CO)[C@@H](N)[C@@H]1O` (stereo partly specified) [Tunicamycin]: the cell viability came out at 105 ± 14%.
In the case of `Cc1ccccc1-n1c(Cn2ncc3c(N)ncnc32)nc2cccc(C)c2c1=O`, the cell viability came out at 117 ± 1.4%.
Consider `Cc1ccccc1-n1c(Cn2cnc3c(N)ncnc32)nc2cccc(C)c2c1=O`, for which the cell viability amounted to 108 ± 13%.
`O=c1[nH]c2ccccc2n1C1CCN(Cc2ccc(-c3[nH]c4cc5ncnc5cc4nc3-c3ccccc3)cc2)CC1` [AKT inhibitor VIII]: the cell viability is 103 ± 12%.
In the case of `CC(C)(C)c1cc(C=C(C#N)C#N)cc(C(C)(C)C)c1O` [Tyrphostin 9], the cell viability turned out to be 96.2 ± 18%.
Take `O=C([O-])C(Cl)Cl.[Na+]` [Sodium†Dichloroacetate]: the cell viability was determined as 74 ± 24%.
As for `CN[C@@H]1C[C@H]2O[C@@](C)([C@@H]1OC)n1c3ccccc3c3c4c(c5c6ccccc6n2c5c31)C(=O)NC4` [Staurosporine], the cell viability turned out to be 11.9 ± 18%.
On to `COc1ccc2c(c[n+](C)c3c4cc5c(cc4ccc23)OCO5)c1OC` [Chelerythrine (chloride)], for which the cell viability was determined as 106 ± 10%.
On the same count and under the same terms, under `CC(C)=CCC[C@](C)(O)[C@H]1CC[C@]2(C)[C@@H]1[C@H](O)C[C@@H]1[C@@]3(C)CC[C@H](O[C@@H]4O[C@H](CO)[C@@H](O)[C@H](O)[C@H]4O)C(C)(C)[C@@H]3CC[C@]12C` [Ginsenoside Rh2] stands 116 ± 2.1%; under `CC(=O)OC(C)(C)/C=C/C(=O)[C@](C)(O)[C@H]1[C@H](O)C[C@@]2(C)[C@@H]3CC=C4[C@H](C[C@H](O)C(=O)C4(C)C)[C@]3(C)C(=O)C[C@]12C` [Cucurbitacin B], 61.7 ± 0.99%; under `COC[C@H]1OC(=O)c2coc3c2[C@@]1(C)C1=C(C3=O)[C@@H]2CCC(=O)[C@@]2(C)C[C@H]1OC(C)=O` [Wortmannin], 114 ± 9%.
With `N#C/C(=C\c1ccc(O)c(O)c1)C(N)=S`, the cell viability amounted to 91.3 ± 7.4%.

The next assay concerns Mv4-11. The description is as above. The note with it: 10 nM; 72 h. The method in brief: as §1
Take `COc1ccc2c(c[n+](C)c3c4cc5c(cc4ccc23)OCO5)c1OC` [Chelerythrine chloride]: the cell viability was 112 ± 6.5%.
Take `COc1ccc(N(C(=O)Oc2c(C)cccc2C)c2ccnc(Nc3ccc(N4CCN(C)CC4)cc3)n2)c(OC)c1`: the cell viability worked out at 108 ± 5.2%.
`O=C(O)c1nn(Cc2ccc(Cl)cc2Cl)c2ccccc12` [Lonidamine]: the cell viability was determined as 120 ± 4.8%.
For `COc1cc([C@@H]2c3cc4c(cc3[C@H](O)[C@H]3COC(=O)[C@@H]23)OCO4)cc(OC)c1OC` [Picropodophyllin (PPP)], the cell viability was 109 ± 3.8%.
As for `C/C(O)=C(\C#N)C(=O)Nc1cc(Br)ccc1Br`, the cell viability stood at 114 ± 7.8%.
`COC(=O)C1(OC)CC2OC1(C)n1c3ccccc3c3c4c(c5c6ccccc6n2c5c31)C(=O)N(C)C4` (stereo unspecified): the cell viability came out at 109 ± 2%.
With `CC(=O)N[C@H]1[C@@H](O[C@@H]2O[C@H](CC(O)[C@H]3O[C@@H](n4ccc(=O)[nH]c4=O)[C@H](O)[C@@H]3O)[C@H](O)[C@H](O)[C@H]2NC(=O)/C=C/CC(C)C)O[C@H](CO)[C@@H](N)[C@@H]1O` (stereo partly specified) [Tunicamycin], the cell viability came to 103 ± 3.8%.
Take `Cc1ccccc1-n1c(Cn2ncc3c(N)ncnc32)nc2cccc(C)c2c1=O`: the cell viability is 117 ± 14%.
`Cc1ccccc1-n1c(Cn2cnc3c(N)ncnc32)nc2cccc(C)c2c1=O`: the cell viability came to 111 ± 5.5%.
As to `O=c1[nH]c2ccccc2n1C1CCN(Cc2ccc(-c3[nH]c4cc5ncnc5cc4nc3-c3ccccc3)cc2)CC1` [AKT inhibitor VIII], the cell viability came out at 103 ± 5.7%.
As to `CC(C)(C)c1cc(C=C(C#N)C#N)cc(C(C)(C)C)c1O` [Tyrphostin 9], the cell viability is 99.7 ± 4.1%.
For the compound `O=C([O-])C(Cl)Cl.[Na+]` [Sodium†Dichloroacetate], the cell viability came to 110.7 ± 0.021%.
For the compound `CN[C@@H]1C[C@H]2O[C@@](C)([C@@H]1OC)n1c3ccccc3c3c4c(c5c6ccccc6n2c5c31)C(=O)NC4` [Staurosporine], the cell viability stood at 5.41 ± 3.4%.
As for `COc1ccc2c(c[n+](C)c3c4cc5c(cc4ccc23)OCO5)c1OC` [Chelerythrine (chloride)], the cell viability is 108 ± 1.4%.
The same measure, in the same setting: then `CC(C)=CCC[C@](C)(O)[C@H]1CC[C@]2(C)[C@@H]1[C@H](O)C[C@@H]1[C@@]3(C)CC[C@H](O[C@@H]4O[C@H](CO)[C@@H](O)[C@H](O)[C@H]4O)C(C)(C)[C@@H]3CC[C@]12C` [Ginsenoside Rh2], with 111 ± 2.3%.
In the case of `CC(=O)OC(C)(C)/C=C/C(=O)[C@](C)(O)[C@H]1[C@H](O)C[C@@]2(C)[C@@H]3CC=C4[C@H](C[C@H](O)C(=O)C4(C)C)[C@]3(C)C(=O)C[C@]12C` [Cucurbitacin B], the cell viability turned out to be 82.9 ± 4.3%.
Regarding `COC[C@H]1OC(=O)c2coc3c2[C@@]1(C)C1=C(C3=O)[C@@H]2CCC(=O)[C@@]2(C)C[C@H]1OC(C)=O` [Wortmannin], the cell viability was 110.22 ± 0.09%.
Take `N#C/C(=C\c1ccc(O)c(O)c1)C(N)=S`: the cell viability worked out at 104 ± 2.4%.

Source of the values: the supplement of paper PMC8699584.
